From PubChem BioAssay
Only some compounds are listed: those with a hit (about 5.6% of all), similar ones and a draw of the others.
Gal4-VP16 FLuc – inhibits Gal4-VP16 luciferase reporter, ROR gamma counter-screen; Drosophila S2 Gal4-VP16 UAS-luciferase, luminescence, 20 h; Potency, µM (highest dose often 53.6 µM), for inactives: top-dose activity, negative = inhibition, most hits filed as inhibitors; 310,000 compounds, 3.5% hits; AID 2546;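 further: Gal4-VP16 expression switched on by copper sulfate through the metallothionein promoter; potency means the concentration at half of the fitted maximal effect; nearly all actives have a fitted effect of over 50% in size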
PKM2 act – PKM2 (human) enzyme activation | P14618 | purified PKM2, Kinase-Glo ATP luminescence, activation; response scale: 0% is enzyme alone, no compound | Potency, µM (top dose mostly 57.5 µM), without a hit: at the top dose activation, most hits filed as activators | 260,000 compounds, 0.34% hits; further: potency means the concentration at half of the fitted maximal effect; nearly all actives have a fitted effect of over 55% in size
Target sequence (P14618 whole entry, looked up): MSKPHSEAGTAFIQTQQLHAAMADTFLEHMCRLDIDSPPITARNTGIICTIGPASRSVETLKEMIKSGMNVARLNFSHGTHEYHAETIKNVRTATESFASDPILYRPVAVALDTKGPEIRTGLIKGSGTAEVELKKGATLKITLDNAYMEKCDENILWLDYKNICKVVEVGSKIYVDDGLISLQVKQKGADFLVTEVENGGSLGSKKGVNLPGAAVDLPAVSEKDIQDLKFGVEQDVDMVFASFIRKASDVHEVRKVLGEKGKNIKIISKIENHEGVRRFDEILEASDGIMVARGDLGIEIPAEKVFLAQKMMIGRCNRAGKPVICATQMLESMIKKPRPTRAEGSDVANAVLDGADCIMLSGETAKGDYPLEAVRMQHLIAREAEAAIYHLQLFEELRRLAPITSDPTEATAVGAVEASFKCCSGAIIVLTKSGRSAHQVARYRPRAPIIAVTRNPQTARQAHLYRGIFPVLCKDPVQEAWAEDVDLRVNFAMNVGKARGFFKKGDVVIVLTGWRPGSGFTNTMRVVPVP
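hPK-M2, >95% pure; 0.1 mM ADP / 0.5 mM PEP final; imidazole pH7.2 buffer w/ 7 mM MgCl2, 50 mM KCl; 1 h RT; Kinase-Glo lum. Intermediate enzyme activity for dual inhibitor/activator qHTS.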
RORg inh – inhibitors of mouse ROR gamma transcriptional activity; 310,000 compounds, 5.4% hits; Drosophila S2 Gal4-RORgamma UAS-luciferase reporter, 20 h; Potency, µM (doses to about 53.6 µM), for inactives: at the highest dose activity change, negative = inhibition, hits mostly inhibitors; further: potency means the concentration at half of the fitted maximal effect; nearly all actives have a fitted effect of over 60% in size
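Compounds are pin-transferred onto Drosophila Schneider cells expressing a copper-inducible Gal4–ROR gamma transactivation domain fusion. After 1 hr, copper sulfate is added to 700 uM final; luciferase is read 20 hr later.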
Six1-Eya2 inh – blocks human Six1 binding to Eya2; Q15475+O00167; AlphaScreen GST-Six1/His-Eya2 binding, biochemical; hits give low values; activity change, % (concentration not given with the values); 360,000 compounds, 0.56% hits; AID 651725; in the data active means activity change below about -65%; inconclusive means mostly about -30% to -63%
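Compounds are tested against tagged Six1 and Eya2 proteins bridged by glutathione donor and nickel acceptor beads; after a one-hour incubation at 37 °C without light, AlphaScreen emission is recorded.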
CtBP-E1A blk – blocks the CtBP interaction with E1A. AlphaScreen GST-E1A/His-CtBP binding, 1536-well; hits give low values. activity change, % (no concentration beside the values). 340,000 compounds, 0.49% hits. AID 651724; in the data active means activity change below about -65%; inconclusive means mostly about -30% to -63%
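Homogeneous bead-based format: GST-tagged E1A captured on glutathione donor beads, His-tagged CtBP on nickel acceptor beads; compounds precede bead addition by 2 h at 37 °C.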
Numbers without * were called inactive; ? = inconclusive; . = not tested or not shown; [ ] = remark or other dose. Unless noted, the call rests on the fitted dose curve; in most records, active means well fitted curve in the direction sought with a large enough effect; inconclusive means small, poorly fitted or top-dose-only effect, or another doubt; inactive means no such curve, though single readings can be large; an effect the other way counts as inactive or inconclusive. On the % scale 0 is the no-effect control and ±100 the full control effect.

SMILES	Gal4-VP16 FLuc	PKM2 act	RORg inh	Six1-Eya2 inh	CtBP-E1A blk
Cc1ccc(NC2=C(NC(=O)c3ccccc3)C(=O)c3ccccc3C2=O)cc1Cl	?	29%	?	-66*	0
COc1ccccc1C/C(N)=N/OC(=O)c1ccc(C)c([N+](=O)[O-])c1	-11%	1%	39%	-8	-1
Clc1ccc(N2CCN(/N=C/c3ccncc3)CC2)cc1	?	-1%	-1%	-8	6
C/C(=N\NC(=O)c1ccc(NS(=O)(=O)c2cccs2)cc1)c1ccc(O)cc1O	-9%	-1%	-39%	?	?
O=C(Nc1ccc(N2CCOCC2)c(Cl)c1)c1ccccc1Cl	-2%	1%	-9%	7	-7
C1=C(CCNCC2CC2)CCCC1	-6%	2%	5µM*	7	0
O=C(COC(=O)CNS(=O)(=O)c1cc(C(F)(F)F)ccc1Cl)NC1CC1	.	.	.	9	.
Cc1ccnn1-c1ccc(C(=O)N2CCCN(S(=O)(=O)c3ccc(F)cc3)CC2)cc1	.	.	.	23	.
COc1ccc(CCNC(=S)NC(=O)c2cc(OC)c(OC)c(OC)c2)cc1OC	-3%	-1%	-40%	-17	0
COc1ccc2c(c1)[nH]c1c(N3CCN(Cc4ccc5c(c4)OCO5)CC3)ncnc12	10µM*	3%	?	?	-29
CCOc1ccc(/C=N/NC(=O)c2csc(C)c2C)c(OCC)c1	-9%	5%	13µM*	18	0
CCCN(S(=O)(=O)c1ccccc1F)S(=O)(=O)c1ccccc1Br	5%	0%	-14%	11	6
CCOC(=O)c1cnc(-n2[nH]c(C)c(Cc3ccccc3)c2=O)[nH]c1=O	-4%	0%	-41%	-82*	-92*
COc1ccc(S(=O)(=O)N[C@@H](C)C(=O)OCC(=O)Nc2cc3oc4ccccc4c3cc2OC)cc1	16µM*	2%	?	-9	-4
CN=CC1=C(O)c2ccccc2C1=O	-6%	-3%	15%	4	1
CC(N)c1csc(Nc2ccc(C(=O)NCCCO)cn2)n1 (stereo not drawn)	.	.	.	-69*	-83*
COC(=O)c1sccc1NC(=O)c1ccc(C(C)C)cc1	-10%	2%[11.5 µM]	?	34	23
CCOC(=O)c1c(NC(=O)COC)sc(C)c1C	1%	-3%	4%	8	-6
COC(=O)c1sccc1NC(=S)Nc1cc(C)ccc1OC	16µM*	2%	8.9µM*	0	.
O=C(Nc1ccc(-c2nc3ccccc3s2)c(O)c1)C1=COCCO1	?	2%	0.5µM*	1	6
COc1cc(Cl)ccc1OCc1cc(C(=O)NCC(C)c2ccccc2)no1 (stereo not drawn)	?	0%[0.46 µM]	15%	-3	-1
O=C(Nc1ccnn1C1CCN(CCCc2ccccc2)CC1)c1cccc(F)c1	1%	-19%	-32%	-2	4
CC(=O)Nc1ccc(CN(C)c2c(C)nc3ccc(C(=O)N4CCN(C(C)=O)CC4)cn23)cc1	.	.	.	2	5
Cc1ccc(C(=O)COC(=O)CSc2cccc3cccnc23)c(C)c1	.	.	.	0	-77*
Cc1ccc(NC2=CC(=O)C(=O)c3ccccc32)c(C)c1	.	.	.	1	.
SMILES	Gal4-VP16 FLuc	PKM2 act	RORg inh	Six1-Eya2 inh	CtBP-E1A blk
O=C(NCCCN1CCOCC1)c1[nH]c(C(F)(F)F)nc1-c1ccccc1	.	.	.	-9	-1
Cc1c(/C=N/Nc2nc3ccccc3[nH]2)c2ccccc2n1C	?	-10%	5µM*	?	?
O=C(NCc1ccc2[nH]c3c(c2c1)CCCC3)c1ccc(S(=O)(=O)N2CCCCC2)cc1	1%	3%	18%	-10	-27
CCOc1ccc2nc(NC(=O)Nc3ccccc3)sc2c1	?	3%	-45%	-1	0
COC(=O)C1(C)C=CC2(CCCCC2)N1C(=O)c1ccccc1 (stereo not drawn)	-4%	-1%	10µM*	.	.
CCOC(=O)c1sc(NC(=O)CSc2nnnn2-c2ccccc2)nc1C	4%	2%	-37%	21	49
O=C(NCCc1nnc2ccc(NCCCN3CCOCC3)nn12)c1ccccc1	-1%	-2%	4%	-4	0
C/C=C/c1ccc2c(c1)O[C@H](CN(C)CC1CCOCC1)[C@@H](C)CN([C@H](C)CO)S2(=O)=O	.	.	.	2	5
COc1ccc(CNC(=O)C(=O)NCc2ccncc2)cc1	1%	-24%	1%	-1	0
COc1ccc(OC)c2[nH]c(=O)c(CCNC(=S)NC(C)(C)C)cc12	11µM*	0%	4.5µM*	-3	.
Cc1cnc(CNC(=O)C2(C)CCCN2CC(C)C)cn1 (stereo not drawn)	.	.	.	7	-1
O=C(COc1ccccc1)Nc1cccc(-c2nn[nH]n2)c1	0%	-11%	18%	14	2
O=C(NC(=S)N1CCCC1)c1ccccc1	7.1µM*	-1%	4µM*	-1	17
COc1ccc(C2C=C(C34CC5CC(CC(C5)C3)C4)NC(=S)N2)cc1OC (stereo not drawn)	1.6µM*	-2%	1.3µM*	?	?
CC1CCN(c2nc(CN3CCCCC3)nc3scc(-c4ccccc4)c23)CC1	22µM*	3%	10µM*	-2	-2
COc1cc(O)c(C(CC(=O)N2CCCCC2)c2ccc3c(c2)OCO3)c(OC)c1 (stereo not drawn)	-5%	0%	14µM*	-13	-1
Cc1ccc(NC(=O)C2=C(O)CCn3c2nc2ccccc23)cc1	5.6µM*	10%	4.5µM*	-9	8
O=C(COc1ccccc1)NNc1nc2c(F)cc(F)cc2s1	0%	-17%	13µM*	5	7
CC(C)(C)c1ccc(-c2nnc(NC(=O)c3ccccc3)s2)cc1	?	0%	7.9µM*	3	8
COc1ccccc1NC(=O)NCCN1CCN(c2cccc(Cl)c2)CC1	2%	.	-15%	8	4
C[C@@H](NC(=O)c1nc[nH]c1C(=O)N1CCN(c2ccccc2)CC1)c1ccccc1	.	.	.	-2	-4
CC(C)c1cc2c(c(O)c1O)[C@@]13CCCC(C)(C)C1CC2OC3=O (stereo partly drawn)	?	9%	14µM*	-7	-4
CC(C)CN(C[C@@H](O)[C@H](Cc1ccccc1)NC(=O)O[C@H]1CO[C@H]2OCC[C@H]21)S(=O)(=O)c1ccc(N)cc1	-1%	.	38%	.	.
CC1(c2ccccc2Cl)NC(=O)N(CC(=O)NCc2ccco2)C1=O (stereo not drawn)	-5%	0%	-2%	3	-2
O=C(N/N=C\c1ccc(COc2ccc([N+](=O)[O-])cc2)o1)c1ccc(Cl)cc1	?	-1%	13µM*	-10	-10
Cc1cnc(SCCc2ccncc2)nc1C	?	0%	13µM*	.	.
CCC(=O)OCCNc1cc(Sc2nc3ccccc3[nH]2)c2nonc2c1[N+](=O)[O-]	4.5µM*	?	3.2µM*	-25	-2
Fc1ccc(Oc2nc(-c3ccccn3)nc3ccccc23)cc1	2.5µM*	3%	0.71µM*	-13	-15
